Hit rate of the full screen: of about 360,000 compounds, about 300 (0.083%) were called active. No stated cut-off is given here; in the data, active means activation above about 40%; inconclusive means between about 15% and that limit; inactive means weaker than that. For the sample, actives were picked, then their nearest neighbours and some compounds at random.
Molecular target: D(2) dopamine receptor (Homo sapiens) (UniProt P14416)
Assay: Beta-Arrestin HTS for Positive Allosteric Modulators of the Human D2 Dopamine Receptor: Agonists
Conditions: DiscoveRx PathHunter D2 beta-arrestin, luminescence, 90 min; stronger effect = higher value; 100% = 57 uM dopamine signal
How it was run: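 Agonist mode: compounds alone added to overnight-plated D2 PathHunter cells for 90 min at 37 C, with 57 uM final dopamine (EC100) defining full response. Beta-arrestin recruitment detected by chemiluminescent reagent, read after 1 h at ambient temperature.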

Sequence of D(2) dopamine receptor (Homo sapiens) (P14416 whole entry, looked up): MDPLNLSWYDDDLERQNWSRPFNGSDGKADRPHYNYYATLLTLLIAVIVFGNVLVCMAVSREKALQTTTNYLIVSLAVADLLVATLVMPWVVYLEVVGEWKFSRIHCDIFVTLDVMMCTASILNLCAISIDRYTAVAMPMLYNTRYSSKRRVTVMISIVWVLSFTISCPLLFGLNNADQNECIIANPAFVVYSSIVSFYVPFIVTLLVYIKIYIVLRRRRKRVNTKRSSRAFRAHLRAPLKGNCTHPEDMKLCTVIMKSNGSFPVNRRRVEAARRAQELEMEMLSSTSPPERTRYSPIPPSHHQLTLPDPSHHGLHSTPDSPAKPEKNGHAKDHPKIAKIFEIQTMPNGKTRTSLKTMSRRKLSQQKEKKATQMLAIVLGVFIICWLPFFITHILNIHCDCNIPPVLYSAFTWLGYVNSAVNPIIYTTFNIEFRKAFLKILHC

| Compound | activation |
| --- | --- |
| CN(CC(=O)NC1CCCCC1)S(=O)(=O)c1cccc2cccnc12 | -4.91% (inactive) |
| Cc1ccc(Sc2cc(N3CCOCC3)nc(-c3ccccc3)n2)cc1 | 2.6% (inactive) |
| O=C(Cn1nc([N+](=O)[O-])nc1Br)NC1CCCCC1 | 6.2% (inactive) |
| Cc1cc(C)nc(N2C(=O)CC(Cc3ccccc3)C2=O)n1 (stereo not given) | -1.43% (inactive) |
| COCCNc1nc(NCc2ccc(NC(C)=O)cc2)c2sccc2n1 | 67.7% (active) |
| O=C(Nc1ccccc1N1CCOCC1)c1ccc(OCc2cscn2)cc1 | 9.98% (inactive) |
| CC1(C)C(=O)C2(CCCCC2)C(=O)OC1c1cccs1 (stereo not given) | -2.99% (inactive) |
| CN1C(=O)/C(=C/C=C2\SCCN2C)OC1=S | -3.31% (inactive) |
| CCCCNC(=O)c1nc(C2CCN(S(=O)(=O)c3ccc(F)c(F)c3)CC2)oc1-c1cccc(C(F)(F)F)c1 | -1.93% (inactive) |
| O=C(Cn1c(-c2ccc(Cl)cc2)noc1=O)N1CCN(c2ccccc2F)CC1 | 3.21% (inactive) |
| CC(=O)c1nnn(-c2ccc(Cl)cc2C#N)c1C | -0.344% (inactive) |
| O=C(CC1SC(=Nc2ccccc2)N(Cc2ccccn2)C1=O)Nc1cccc(Cl)c1 (stereo not given) | 0.599% (inactive) |
| Cc1nn(-c2ccccc2)c2c1c(C)c(CCC(=O)NCC1CCCO1)c(=O)n2C (stereo not given) | -0.567% (inactive) |
| CC(C)c1ccc(S(=O)(=O)N2CCN(C(=O)CN3C(=O)NC(C)(c4ccccc4)C3=O)CC2)cc1 (stereo not given) | 1.77% (inactive) |
| O=C(CN1CCN(S(=O)(=O)c2ccc3ccccc3c2)CC1)NC(=O)NC1CCCCC1 | -2.7% (inactive) |
| COCCn1c(C)cc(C(=O)COC(=O)/C=C/c2cccc(OC)c2)c1C | -0.488% (inactive) |
| Cc1ccc(C(=O)O/N=C(\N)c2ccccn2)cc1Cl | 5.09% (inactive) |
| CCC(=O)c1c[nH]c(C(=O)NCC2CCCO2)c1 (stereo not given) | -0.182% (inactive) |
| CNC[C@@H]1Oc2c(NS(C)(=O)=O)cccc2C(=O)N([C@@H](C)CO)C[C@H]1C | -2.2% (inactive) |
| Oc1ccccc1CNc1ncc(Br)cc1Br | 0.262% (inactive) |
| Cc1cccc(NC(=O)c2ccc(OCC(=O)NCc3ccccc3)cc2)c1C | -2.68% (inactive) |
| O=S(=O)(Cc1nnnn1-c1ccccc1)c1ccccc1 | 0.629% (inactive) |
| O=C(CN1CCN(C(=O)c2ccco2)CC1)Nc1ccc(Cl)c(C(F)(F)F)c1 | -0.549% (inactive) |

| Compound | activation |
| --- | --- |
| O=C(NCc1ccco1)c1ccc(NS(=O)(=O)c2cccc([N+](=O)[O-])c2)cc1 | 2.68% (inactive) |
| C[C@H](CO)N1C[C@H](C)[C@@H](CN(C)S(=O)(=O)c2ccc(F)cc2)OCc2cnnn2CCCC1=O | -9.17% (inactive) |
| CCCC(=O)N1c2ccc(-c3csc(N)n3)cc2CC1C (stereo not given) | 2.86% (inactive) |
| CC(C)c1cccc(C(C)C)c1Nc1cn[nH]c1 | 8.06% (inactive) |
| Cc1cc(C)cc(N(CC(=O)N2CC=C(c3ccccc3)CC2)S(=O)(=O)c2c(C)noc2C)c1 | 0.128% (inactive) |
| CSc1nnc2c(n1)OC(c1cn(C)c3ccccc13)N(C(C)=O)c1ccccc1-2 (stereo not given) | -3.75% (inactive) |
| C/C(=N\Nc1cccc(C(=O)O)c1)c1ccc2c(c1)Nc1ccccc1S2 | 41.5% (active) |
| COc1cc(C(=O)Nc2cc(C(F)(F)F)ccc2N2CCOCC2)ccc1O | -0.449% (inactive) |
| COCc1[nH][nH]c(=O)c1C=Nc1ccc(F)cc1F | -3.8% (inactive) |
| CCOc1ccc(Oc2nc(C)cc(OC)n2)nn1 | -3.16% (inactive) |
| CC(C)(C)C(=O)OCc1nc(-c2ccc(O)c(O)c2)cs1 | 78% (active) |
| O=C1CSC(=O)N1CCOCCN1C(=O)CSC1=O | -0.569% (inactive) |
| COc1ccc(N(CC(=O)Nc2cc(OC)cc(OC)c2)S(=O)(=O)c2c(C)n[nH]c2C)cc1 | -3.11% (inactive) |
| O=c1ccn([C@@H]2O[C@H](CNS(=O)(=O)c3cc4ccccc4s3)[C@@H](O)[C@H]2O)c(=O)[nH]1 | -2.86% (inactive) |
| CN(C)C(=O)CCC(=O)N1CCCCC1C(=O)Nc1ccc(Oc2ccccc2F)cc1 (stereo not given) | -8.59% (inactive) |
| CCCc1cc(=O)[nH]c(SCC(=O)c2c(N)n(CC(C)C)c(=O)n(C)c2=O)n1 | -5.56% (inactive) |
| COc1cc([N+](=O)[O-])cc([N+](=O)[O-])c1NC(=O)N1CCOCC1 | 5.63% (inactive) |
| CCCCN(Cc1ccccc1)C(=O)C1CCN(Cc2sccc2C)CC1 | -2.44% (inactive) |
| CCOc1ccc(C(=O)NCC(=O)N2CCN(c3ccc(C(F)(F)F)cn3)CC2)cc1 | 9.96% (inactive) |
| CN(C)C(=O)c1nc2ccc(Cl)cn2c1CN1CCN(c2ncccn2)CC1 | -28.2% (inactive) |
| CCOc1cc(CN2CCCC(CO)(Cc3ccc(F)cc3F)C2)ccc1OC (stereo not given) | -5.13% (inactive) |
| CCc1ccc(OCC(=O)OC(C)C(=O)NC2CC2)cc1 (stereo not given) | -2.44% (inactive) |

From PubChem BioAssay AID624465 (National Center for Advancing Translational Sciences (NCATS), 2012)
